# Test system: U-2932
# Assay: growth inhibition by drug alone (1 - RLU/untreated control) (fraction); higher = stronger inhibition
# Settings: 177Lu-lilotomab satetraxetan 0 ug/ml
# Description: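 U-2932 ABC-DLBCL cells were pretreated or not for 18 h with 1 ug/ml 177Lu-lilotomab satetraxetan (600 MBq/mg), washed and seeded (3000 cells/well) on 384-well plates pre-printed with the Selleck Cambridge Cancer Compound library. Viability was read by RealTime-Glo luminescence on days 3-6 after seeding. Effect = 1 - RLU/mean RLU of the 48 untreated no-drug control wells per plate; Bliss score = (M-E)/(1-Fa), with E the expected Bliss-additive effect.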
SMILES,"growth inhibition by drug alone (10 nM, time (day): 3)","growth inhibition by drug alone (10 nM, time (day): 4)","growth inhibition by drug alone (10 nM, time (day): 5)","growth inhibition by drug alone (10 nM, time (day): 6)","growth inhibition by drug alone (1000 nM, time (day): 3)","growth inhibition by drug alone (1000 nM, time (day): 4)","growth inhibition by drug alone (1000 nM, time (day): 5)","growth inhibition by drug alone (1000 nM, time (day): 6)"
C[C@]12CCC(=O)C(O)=C1CC[C@@H]1[C@@H]2CC[C@]2(C)C(=O)CC[C@@H]12 [Formestane],-0.0202,-0.0416,-0.00849,0.0511,-0.0617,-0.0526,-0.0433,0.0231
Cn1cc(C2=C(c3cn(C4CCN(Cc5ccccn5)CC4)c4ccccc34)C(=O)NC2=O)c2ccccc21,-0.0338,-0.0583,-0.0539,0.0229,-0.144,-0.131,-0.13,-0.0775
CC[C@@H](C(=O)[C@@H](C)[C@@H](O)[C@H](C)[C@@H]1O[C@@H]([C@@H](CC)C(=O)O)CC[C@@H]1C)[C@H]1O[C@]2(C=C[C@@H](O)[C@]3(CC[C@@](C)([C@H]4CC[C@](O)(CC)[C@H](C)O4)O3)O2)[C@H](C)C[C@@H]1C [Salinomycin (Procoxacin)],0.136,0.115,0.00536,-0.0492,0.311,0.423,0.542,0.721
N.N.[Cl][Pt][Cl] [Cisplatin],0.0383,0.00908,-0.0126,0.00453,-0.0314,-0.0428,-0.0416,0.0312
CCC1(c2ccc(N)cc2)CCC(=O)NC1=O (stereo not given) [Aminoglutethimide (Cytadren)],0.0306,-0.0299,-0.152,-0.107,-0.0187,-0.0577,-0.161,-0.122
